Laboratory results taken from the supplement of paper PMC10646978.
± gives the standard deviation.

Experiments:
Settings in all cases: modulator concentration 10 µM
[1] = tested on: RAW-Dual (murine macrophage reporter line); assay: NF-kB reporter (SEAP) activity fold change vs agonist alone; higher = enhanced NF-kB activity
How it was run: (§1)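 RAW-Dual murine macrophage reporter cells were plated at 50 000 per well in 384-well plates, pin-transferred compound to 10 μM final, and pre-incubated for 1 hour at 37 °C before a PRR agonist was added and the cells incubated overnight. NF-κB activity was read from supernatant SEAP with QUANTI-Blue at 620 nm absorbance, and IRF activity from Lucia luciferase with QUANTI-Luc by luminescence. Each signal was expressed as fold change by dividing by the mean agonist-only control on the same plate. Two replicate plates were averaged, with errors obtained by propagation.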

[2] = tested on: RAW-Dual (murine macrophage reporter line); assay: IRF reporter (Lucia luciferase) activity fold change vs agonist alone; higher = enhanced IRF activity
How it was run: as §1

[3] = tested on: RAW-Dual (murine macrophage reporter line); assay: viability score (confluency relative to resting cells, overnight) (fraction); higher = more viable, active = viable (0.7 or more)
How it was run: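 Overnight exposure to 10 μM final compound was carried out on RAW-Dual macrophages in 384-well plates. IncuCyte software generated two confluency masks over all wells imaged with IncuCyte. The viability score gives confluency in relation to resting cells. A compound met the cutoff if each mask exceeded 70% of resting cells.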

[4] = agonist: CpG ODN 1826 0.5 ug/mL

Compound | NF-kB reporter [1, 4] | NF-kB reporter ([1]; agonist: LPS 0.1 ug/mL) | NF-kB reporter ([1]; agonist: MPLA […]) | IRF reporter ([2]; agonist: 3'3'-cGAMP 10 ug/mL) | IRF reporter ([2]; agonist: LPS 0.1 ug/mL) | IRF reporter ([2]; agonist: MPLA […]) | viability score [3]
O=C(NC1CCCCC1)c1cccc(C(F)(F)F)c1 | 0.851 ± 0.31 | 1.09 ± 0.14 | 1 ± 0.12 | 0.775 ± 0.033 | 1.15 ± 0.16 | 1.47 ± 0.3 | 0.997 (active)
CCOc1ccc(C=NNc2nc(C)cs2)c(O)c1 | 0.949 ± 0.087 | 0.965 ± 0.13 | 1.03 ± 0.073 | 0.624 ± 0.024 | 0.988 ± 0.069 | 0.981 ± 0.15 | 0.999 (active)
Cl.O[C@@H](c1cc(C(F)(F)F)nc2c(C(F)(F)F)cccc12)[C@H]1CCCCN1 | 0.671 ± 0.091 | 0.59 ± 0.044 | 1.05 ± 0.071 | 0.504 ± 0.066 | 1.04 ± 0.096 | 2.25 ± 0.17 | 0.137 (inactive)
COc1cc(C=NNC(=O)c2ccc(OC)c(OC)c2)ccc1O | 0.788 ± 0.32 | 0.838 ± 0.098 | 0.831 ± 0.066 | 0.83 ± 0.022 | 0.938 ± 0.15 | 1.15 ± 0.15 | 0.996 (active)
CCC(C(=O)NCc1ccnc(-c2ccncc2)c1)c1ccccc1 (centres undefined) | 1.27 ± 0.09 | 1.1 ± 0.084 | 1.12 ± 0.03 | 0.574 ± 0.029 | 0.654 ± 0.086 | 0.545 ± 0.12 | 0.994 (active)
CC1CCC2C(C)(CO)C(O)CCC2(C)C12CCC(CO)(CCO)O2 (centres undefined) | 0.983 ± 0.073 | 0.945 ± 0.049 | 1.02 ± 0.033 | 0.99 ± 0.11 | 0.949 ± 0.048 | 0.952 ± 0.076 | 1 (active)
CC(C)(O)CNC(=O)c1cccc([N+](=O)[O-])c1 | 0.928 ± 0.074 | 0.96 ± 0.11 | 0.954 ± 0.058 | 0.811 ± 0.12 | 0.971 ± 0.15 | 0.979 ± 0.23 | 0.995 (active)
CCOC(=O)N(CC(=O)OC)CP(=O)(O)C(Cc1ccccc1)C(=O)O (centres undefined) | 0.988 ± 0.058 | 1.02 ± 0.07 | 0.969 ± 0.069 | 1.03 ± 0.045 | 1.41 ± 0.21 | 1.07 ± 0.095 | 1 (active)
CC(C)(CO)NC(=O)C(c1ccccc1)c1ccccc1 | 1.24 ± 0.14 | 0.961 ± 0.086 | 1 ± 0.041 | 0.937 ± 0.035 | 0.991 ± 0.051 | 0.896 ± 0.095 | 0.996 (active)
COc1ccc(C(=O)Oc2ccc(-c3ccc(C)cc3)cc2)cc1OC | 0.744 ± 0.058 | 0.892 ± 0.042 | 1 ± 0.09 | 0.957 ± 0.069 | 1.22 ± 0.09 | 1.27 ± 0.15 | 0.996 (active)
Cc1occc1C(=O)Nc1ccc([N+](=O)[O-])cc1Cl | 0.88 ± 0.079 | 0.851 ± 0.066 | 0.898 ± 0.026 | 1.02 ± 0.088 | 0.931 ± 0.12 | 0.874 ± 0.2 | 0.995 (active)
O=c1ccc2ccc(OCCCCN3CCN(c4cccc5sccc45)CC3)cc2[nH]1 | 0.31 ± 0.016 | 0.917 ± 0.073 | 1.16 ± 0.14 | 1.05 ± 0.096 | 1.35 ± 0.25 | 1.15 ± 0.34 | 0.27 (inactive)
Cc1c(N=Cc2cc([N+](=O)[O-])ccc2O)c(=O)n(-c2ccccc2)n1C | 0.911 ± 0.055 | 0.995 ± 0.061 | 0.907 ± 0.089 | 0.917 ± 0.03 | 1.34 ± 0.15 | 1.18 ± 0.2 | 0.999 (active)
COc1cc(Nc2ncc3c(n2)-c2ccc(Cl)cc2C(c2c(F)cccc2OC)=NC3)ccc1C(=O)O | 0.416 ± 0.036 | 0.72 ± 0.038 | 0.775 ± 0.081 | 0.974 ± 0.045 | 1.06 ± 0.062 | 1.06 ± 0.15 | 0.92 (active)
Cc1cccc(Cn2cc(C=C3SC(=S)NC3=O)c3ccccc32)c1 | 0.681 ± 0.067 | 0.893 ± 0.043 | 1 ± 0.088 | 0.844 ± 0.045 | 0.955 ± 0.1 | 1.09 ± 0.17 | 1.02 (active)
Cl.Cl.O=C1c2c(O)ccc(O)c2C(=O)c2c(NCCNCCO)ccc(NCCNCCO)c21 | 0.0718 ± 0.0057 | 0.065 ± 0.0036 | 0.125 ± 0.011 | 0.0431 ± 0.0042 | 0.0592 ± 0.012 | 0.0943 ± 0.0079 | 0.388 (inactive)
CC1C(C#N)=C(N)OC2=C1C(=O)CC(C)(C)C2 (centres undefined) | 1.01 ± 0.083 | 0.965 ± 0.12 | 0.96 ± 0.09 | 0.917 ± 0.072 | 1.28 ± 0.23 | 1.47 ± 0.35 | 1.02 (active)
CC(C)(C)N1CC(c2nc3ccccc3n2Cc2c(F)cccc2Cl)CC1=O (centres undefined) | 1.28 ± 0.094 | 1.1 ± 0.088 | 0.901 ± 0.041 | 1.2 ± 0.06 | 1.15 ± 0.1 | 1.28 ± 0.19 | 0.974 (active)
CC1CCN(c2cc(N3CCNCC3)ncn2)CC1 | 0.972 ± 0.32 | 1.08 ± 0.054 | 1.02 ± 0.069 | 0.932 ± 0.032 | 1.11 ± 0.17 | 1.26 ± 0.26 | 0.997 (active)
CC(NC(=O)C1CCN(S(=O)(=O)N2CCCC2)CC1)c1ccc(F)cc1 (centres undefined) | 1.08 ± 0.054 | 1.05 ± 0.082 | 0.928 ± 0.041 | 0.953 ± 0.051 | 1.25 ± 0.085 | 1.09 ± 0.15 | 0.992 (active)
NC(=NOC(=O)c1ccc2nsnc2c1)c1ncon1 | 1.04 ± 0.17 | 0.965 ± 0.084 | 0.905 ± 0.088 | 0.922 ± 0.035 | 1.05 ± 0.11 | 1.18 ± 0.12 | 0.996 (active)
CCCn1c(C(O)(c2ccccc2)c2ccccc2)nc2ccccc21 | 0.514 ± 0.034 | 1.07 ± 0.082 | 0.736 ± 0.05 | 1.3 ± 0.08 | 1.1 ± 0.086 | 1.04 ± 0.19 | 0.888 (active)
CCc1cnn2c(NCc3ccc[n+]([O-])c3)cc(N3CCCC[C@H]3CCO)nc12 | 0.338 ± 0.018 | 0.0505 ± 0.0045 | 0.114 ± 0.0049 | 0.0244 ± 0.0044 | 0.0353 ± 0.0054 | 0.0374 ± 0.0047 | 0.0417 (inactive)
Oc1ccc(-c2cnc(-c3ccc(O)cc3)nc2)cc1 | 0.924 ± 0.22 | 0.965 ± 0.091 | 1.42 ± 0.1 | 0.347 ± 0.017 | 0.555 ± 0.08 | 0.591 ± 0.16 | 0.927 (active)
NNC(=O)c1ccncc1 | 1.51 ± 0.21 | 1.33 ± 0.21 | 1.31 ± 0.14 | 0.91 ± 0.028 | 1.42 ± 0.12 | 1.11 ± 0.14 | 0.999 (active)
COc1ccc(CNC(=O)NCC#CCOc2cccc(C(F)(F)F)c2)cc1OC | 1.07 ± 0.11 | 1.07 ± 0.098 | 0.95 ± 0.063 | 1.01 ± 0.05 | 1.09 ± 0.13 | 1.13 ± 0.29 | 1.01 (active)
COc1ccc(CC(N)C(=O)NC2C(CO)OC(n3cnc4c(N(C)C)ncnc43)C2O)cc1.Cl.Cl (centres undefined) | 0.817 ± 0.068 | 0.514 ± 0.044 | 0.936 ± 0.094 | 0.699 ± 0.022 | 1.03 ± 0.13 | 1.3 ± 0.21 | 0.817 (active)
